Results on 101 compounds are retold here after PubChem BioAssay AID463173 (ICCB-Longwood Screening Facility, Harvard Medical School, 2010).

Hit rate of the full screen: of about 52,000 compounds, about 1,700 (3.3%) were called active. Many of the other results were omitted from the sample, so actives are more common in it than they were. Unmarked numbers belong to inactive results. No stated cut-off is given here; in the data, active means survival mostly below about 52% (no sharp cut-off); inactive means mostly above about 56%.

The experiment has as its system Wild type. As to the kind of experiment: S. aureus survival, RN4220 and DeltatarO strains – OD600, teichoic acid synthesis inhibitors, primary screen (AID 463173). The note with it: S. aureus RN4220 wild type/DeltatarO growth, OD600, 18 h, active compounds read low, screened at 18.75 µg/mL (by protocol).
In the case of `COc1ccc(NC(=O)C2CCCN(S(=O)(=O)c3c(C)[nH]c(=O)[nH]c3=O)C2)cc1OC` (stereo unspecified), the survival is 130%.
Take `Oc1ccc(NCc2ccccc2OCc2ccccc2)cc1`: the survival was 100%.
For the compound `FC(F)(F)Sc1ccc2noc(-c3ccccc3)c2c1`, the survival was 115%.
Turning to `COC(=O)c1scc(-c2ccc(C)cc2)c1S(=O)(=O)N1CCN(c2cccc(OC)c2)CC1`, the survival is 53%.
Take `CCOC(=O)c1c(NC(=O)c2ccccc2C)sc2c1CCCC2`: the survival was -8% (active).
`Cc1ccc(N2CCN(S(=O)(=O)c3ccc(F)c(C(=O)Nc4ccc(Cl)cc4Cl)c3)CC2C)cc1` (stereo unspecified): the survival was -6% (active).
For `CCOc1ccc(-c2cc(CCCC(=O)NCCc3cc(OC)c(OC)c(OC)c3)no2)cc1` the value was 59%; for `COc1ccccc1-c1nnc(SCC(=O)c2ccc(F)cc2)n1-c1ccccc1`, 0% (active).
The value for `Cc1cc(-c2nc3ncccc3o2)ccc1NC(=O)COc1cc(C)c(Cl)c(C)c1` was 80%.
As to `CSc1ccc(CCNC(=O)c2c(C)oc3ncn(C)c(=O)c23)cc1`, the survival is -4% (active).
Turning to `CN(C)c1ccc(NC(=O)CN2C(=O)c3ccccc3Sc3ccc(C(=O)N4CCCC4)cc32)cc1`, the survival was -4% (active).
Consider `O=C1NC(=Nc2ccccc2)S/C1=C\c1ccc(C(=O)O)cc1`, for which the survival is 113%.
For the compound `COc1ccccc1NC(=O)c1sc2nc(C)c(C(=O)Nc3ccc(C)cc3C)c(-c3ccco3)c2c1N`, the survival was 73%.
For `O=C(OCc1cc(=O)n2nc(C3CC3)sc2n1)c1cccc(NC(=O)c2ccccc2Cl)c1`, the survival was 57%.
For the compound `CCS(=O)(=O)N1CC(=O)N(c2ccccc2C)C(C)(C(=O)NC2CCCCC2)C1` (stereo unspecified), the survival was 82%.
As for `CCSc1nc2ccccc2c(OCc2cc(C(=O)OC)ccc2OC)c1C(=O)OC`, the survival was -15% (active).
For the compound `Cc1cccc(NC(=O)C(=O)c2cc(C)n(-c3ccccc3)c2C)c1C`, the survival is 79%.
With `CN(C)c1ccc(C(CNS(=O)(=O)c2ccc(Cl)cc2)N2CCOCC2)cc1` (stereo unspecified), the survival is 10% (active).
With `COc1cc(C2NC(=O)NC(C)=C2C(=O)Nc2cc(C)cc(C)c2)ccc1O` (stereo unspecified), the survival was 69%.
For `CCOc1cc(CNC(=O)C2CCN(c3nc4ccccc4[nH]3)CC2)cc(OCC)c1OCC`, the survival was -3% (active).
Consider `CCc1nn2c(=O)cc(COC(=O)c3cccs3)nc2s1`, for which the survival is 89%.
As for `CC1CCCN(c2c(S(=O)(=O)c3ccccc3)cnc3ccc(Cl)cc23)C1` (stereo unspecified), the survival was 121%.
For `Cc1nn(CC(=O)NCc2ccccc2Cl)c(=O)c2nn(-c3ccccc3)c(C)c12` the value was 130%; for `Cc1cc(C)cc(NC(=O)CCCn2c3ccccc3c(=O)c3ccccc32)c1`, 69%; for `CCn1c2ccccc2c2cc(CN3CCN(Cc4ccco4)CC3)ccc21`, 104%.
Take `Cc1ccc(OCC(=O)OCc2cc(=O)n3nc(C4CCCCC4)sc3n2)cc1C`: the survival is 79%.
In the case of `CCOCCCNC(=O)C(c1ccccc1)N(Cc1ccc2c(c1)OCO2)C(=O)c1ccc(NC(C)=O)cc1` (stereo unspecified), the survival was 70%.
Turning to `Cc1ccc2cccc(NC(=O)C(C)Oc3ccc(Cl)cc3Cl)c2n1` (stereo unspecified), the survival was -9% (active).
As for `COC(=O)c1ccc(CSc2nc3c([nH]c4ccccc43)c(=O)n2-c2cc(C)cc(C)c2)o1`, the survival was 0% (active).
For `Cc1ccc(-n2ncc3c(NCCC4=CCCCC4)ncnc32)cc1`, the survival was -3% (active).
For the compound `CCCC(=O)N(c1ccc2oc3c(c2c1)CCCC3)S(=O)(=O)c1ccc(CC)cc1`, the survival was 67%.
For `Cc1ccc(C2c3c(-c4cc(C)ccc4O)n[nH]c3C(=O)N2Cc2ccco2)cc1` (stereo unspecified) the value was 1% (active).
Take `CCOC(=O)CC(NC(=O)Cn1nnc(-c2ccc(C(F)(F)F)cc2)n1)c1ccc(C)cc1` (stereo unspecified): the survival was 87%.
In the case of `O=C(CN(c1ccc(Cl)c(C(F)(F)F)c1)S(=O)(=O)c1ccccc1)Nc1cccnc1`, the survival is 64%.
Regarding `Cc1cc(Cl)ccc1NC(=O)C1CCCN(c2nnc(C)c3c(C)n(-c4ccccc4)nc23)C1` (stereo unspecified), the survival is 70%.
Regarding `CCOC(=O)c1c(NC(=O)C(C)Oc2ccc(Cl)c(C)c2)sc2c1CCCC2` (stereo unspecified), the survival was 50%.
The value for `CCCn1c(N2CCN(Cc3ccc(Cl)cc3)CC2)nc2ccccc21` was 123%; that for `NCC(O)CN1CCN(Cc2ccccc2)CC1` (stereo unspecified) was 105%; that for `CC1=C(c2ccc(C)c(C)c2)S(=O)(=O)N=C1N1CCC(C(=O)N2CCC(C)CC2)CC1` was 81%.
For the compound `O=C(CSc1nc2c([nH]c3ccccc32)c(=O)n1-c1cccc(Cl)c1)NCc1ccccc1`, the survival is 78%.
For `CCOC(=O)c1cc(S(=O)(=O)Nc2cc(C)c(Cl)cc2OC)[nH]n1` the value was 98%; for `CCCC(=O)Nc1ccc2c(C)cc(C)nc2n1`, 99%.
With `COc1ccc(C(=O)NCC(c2ccc3c(c2)OCO3)N2CCN(c3ccccc3F)CC2)cc1` (stereo unspecified), the survival was 77%.
`Cc1ccc(NC(=O)CCn2nc(-c3ccccc3)c3ccccc3c2=O)c(C)c1`: the survival was 75%.
Regarding `CCOc1ccc(C(=O)c2cn(Cc3ccccc3OC)c3cc4c(cc3c2=O)OCCO4)cc1`, the survival is 80%.
Take `Cc1cc(N(C)Cc2ccccc2)n2nc(-c3ccc(C(C)(C)C)cc3)nc2n1`: the survival is 77%.
Regarding `Cc1cc(Br)ccc1NC(=O)C1CCN(S(=O)(=O)c2ccc(Br)s2)CC1`, the survival was 70%.
For the compound `CC(=O)c1ccc(N2CCN(C(=O)CCn3cnc4onc(-c5ccc(F)cc5)c4c3=O)CC2)cc1`, the survival is -6% (active).
The value for `O=C(/C=C/c1ccc(Cl)cc1)Nc1nc(-c2cccs2)ns1` was 75%; that for `Cc1ccn2c(Nc3ccccc3C)c(-c3ccc(N4CCOCC4)cc3)nc2c1` was 113%; that for `Cc1c(NC(=O)C(C)(C)Oc2ccc(Cl)cc2)cccc1-c1nc2ncccc2o1` was -3% (active).
With `COCCCNC(=O)c1ccc2c(c1)N(Cc1ccccc1)C(=O)c1ccccc1S2`, the survival was 75%.
For the compound `Cc1cc(C)cc(NC(c2cccc(Cl)c2)c2nnc(-c3ccccc3)o2)c1` (stereo unspecified), the survival was 91%.
For the compound `CCOC(=O)c1c(-c2ccccc2)oc2ccc(NS(=O)(=O)c3ccc(OC)cc3)cc12`, the survival is 66%.
`Cn1c(=O)n(C)c2cc(N3CCOCC3)c(NS(=O)(=O)c3ccc(Cl)cc3)cc21`: the survival is 93%.
For `Oc1ccccc1C(C#Cc1ccccc1)N1CCOCC1` (stereo unspecified) the value was 110%; for `COc1cc(Cl)c(C)cc1NC(=O)CC(c1ccc(F)cc1)N1Cc2ccccc2C1=O` (stereo unspecified), -2% (active).
For `Cc1ccc(CNC(=O)Cc2c(C)c3cc4c(C)coc4cc3oc2=O)cc1` the value was 92%.
Regarding `CCOC(=O)N1CCc2c(sc3c2c(=O)n(-c2ccc(Cl)cc2)c(=O)n3Cc2cccc(OC)c2)C1`, the survival was 120%.
For `Clc1ccccc1CSc1nnc(C2CCNCC2)o1`, the survival is 95%.
Consider `Cc1ccc(NC(=O)Cn2nc(C(F)(F)F)c3c2CCC3)cc1C`, for which the survival is 81%.
For `CC(C)(C)C(=O)Nc1nnc2n1CCS2`, the survival was 77%.
Regarding `CCN(CC)C(=O)CSc1nc2cc3c(cc2c(=O)n1CCCCCC(=O)NCc1ccc(OC)cc1)OCO3`, the survival was -3% (active).
Turning to `CCOC(=O)c1ccc(Nc2nc(C)cc(C)n2)cc1`, the survival was 87%.
For `Cc1ccc2oc(-c3cc(NC(=O)c4ccco4)ccc3Cl)nc2c1`, the survival was 1% (active).
For `Cc1ccc(C)c(N2CCN(S(=O)(=O)c3ccc4oc(=O)c5ncn(C)c5c4c3)CC2)c1` the value was 81%.
Regarding `CCc1ccccc1NC(=O)Cn1c(=O)ccc2cc(S(=O)(=O)N3CCCC3)ccc21`, the survival is 64%.
Regarding `OCCN(CCO)c1ncnc2c1cnn2-c1ccc(F)cc1`, the survival was 1% (active).
Regarding `CC(C)CC(=O)NCC(c1ccc2c(c1)OCO2)N1CCN(c2ccccc2)CC1` (stereo unspecified), the survival was 77%.
For the compound `COCCCNC(=O)C1CCN(c2ncnc3c2nc2n3CCCCC2)CC1`, the survival was 89%.
With `CCS(=O)(=O)c1ccccc1C(=O)Nc1ccc(-c2nc3ccccc3s2)cc1`, the survival was 77%.
On to `COc1cccc(/C=N/NC(=O)CSCc2ccccc2)c1O`, for which the survival is 108%.
Turning to `COc1cc2ccccc2cc1C(=O)Nc1cccc(-c2nc3ccccc3o2)c1`, the survival was 1% (active).
With `COc1ccc(-n2c(=O)c3ccccc3n(CC(=O)Nc3ccccc3OC)c2=O)cc1`, the survival was 89%.
For the compound `Cc1ccc(-c2nn(CC(=O)NC3CCCC3)c3c2cnc2ccc(F)cc23)cc1C`, the survival is 74%.
The value for `Cc1cccc(NC(=O)c2c(C)oc3ncn(CC(C)C)c(=O)c23)n1` was 71%; that for `COc1ccc(CCNC(=O)c2cc(C)nc3c2c(C)nn3-c2ccccc2)cc1OC` was 76%.
Consider `CCOc1ccc(-n2cc(-c3ccccc3)c3c(NCCc4ccccc4)ncnc32)cc1`, for which the survival is 74%.
In the case of `CCC(C)(C)n1nnnc1C(c1ccccc1OC)N1CCN(C(=O)c2ccco2)CC1` (stereo unspecified), the survival was 105%.
The value for `COc1ccccc1CNC(=O)Cn1ncn2c(cc3sccc32)c1=O` was 76%; that for `COC(=O)c1cc(S(=O)(=O)NCC2CCN(Cc3cccc(F)c3)CC2)c[nH]1` was 90%.
For the compound `Cc1c(Cl)cccc1NC(=O)CCS(=O)(=O)c1ccc2c(c1)CC(=O)N2C`, the survival was 85%.
Turning to `O=C(Nc1ccc(F)c(Cl)c1)N1CCN(C(=O)c2nsc3ccccc23)CC1`, the survival is 70%.
Turning to `COc1ccc(OCC(=O)Nc2ccc(-c3nc4ncccc4o3)cc2)cc1`, the survival was 119%.
Take `O=C(CSc1nc2c([nH]c3ccccc32)c(=O)n1-c1ccccc1)N1CCCc2ccccc21`: the survival is 128%.
For the compound `Cc1cc(O)c(C(=O)c2cnc3c(c2)COc2ccccc2-3)cc1Cl`, the survival was 64%.
In the case of `COc1ccc(C(=O)NCc2ccc3c(c2)CCN3C(=O)c2ccccc2)cc1`, the survival was 82%.
With `CCn1nnc2cc(C(=O)Nc3cccc(Cl)c3)ccc21`, the survival is 87%.
`CCCS(=O)(=O)N1CCN(Cc2ccc(OC)c(OCC)c2)CC1`: the survival was 103%.
Consider `COc1ccc(-c2nc3sc(CCNS(=O)(=O)c4ccccc4)c(C)n3n2)cc1`, for which the survival was 57%.
`CCOC(=O)C1CCN(C(=O)c2ccc3c(c2)sc2nc(-c4ccccc4)cn23)CC1`: the survival was 42%.
Turning to `Cc1c2cnn(-c3ccccc3)c(=O)c2c(C)n1C(C)C(=O)Nc1ccccc1C(F)(F)F` (stereo unspecified), the survival was 81%.
On to `CC(C)Sc1ncc(Cl)c(C(=O)Nc2nc3ccc(S(C)(=O)=O)cc3s2)n1`, for which the survival is 112%.
As to `O=C(NCCCN1CCCCCC1)c1ccc2c(c1)sc1nc(-c3ccccc3)cn12`, the survival was 38%.
For `Cc1ccc(-c2nc(N3CCN(c4ccccc4Cl)CC3)c3ccccc3n2)cc1`, the survival is 62%.
For `CC1CCc2c(sc(NC(=O)c3ccccc3)c2C(=O)Nc2ccccc2)C1` (stereo unspecified), the survival was 64%.
With `CCCCN1C(=O)C(O)(c2c(C)[nH]c3ccccc23)c2cc(Br)ccc21` (stereo unspecified), the survival was 36%.
On to `COc1ccccc1C1Nc2ccccc2-n2c(-c3ccccc3)c3c(=O)n(C)c(=O)n(C)c3c21` (stereo unspecified), for which the survival was 65%.
In the case of `COc1ccc(C2c3c(-c4ccc(F)cc4)n[nH]c3C(=O)N2c2ccccc2)cc1OC` (stereo unspecified), the survival is 134%.
Regarding `CCOc1ccc(-c2nc(Cn3c(=O)cc(C)c4c(C)nn(-c5ccc(C)cc5)c43)c(C)o2)cc1`, the survival is 87%.
The value for `Cc1ccc(C)c(CN2CCCN(Cc3ccc(F)cc3)S2(=O)=O)c1` was -6% (active).
